Assay [1] addresses Cellular tumor antigen p53 (Homo sapiens) (UniProt P04637). Nature of the assay: TOX21_p53_BLA_p3_ratio: Tox21 HCT-116 p53 Agonism Beta-lactamase Assay, Ratio, Phase 3 (AID 2283596). In a few lines: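 HCT116 p53-bla cells (4000/well) given compound in DMSO (217-fold dilution) after 5 h, incubated 16 h at 37C. CCF4-AM substrate 2 h at room temperature; 460/530 nm emission ratio, gain fitted against DMSO.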

The nature of assay [2]: TOX21_p53_BLA_p4_viability: Viability Assessment in the Tox21 HCT-116 p53 Agonism Beta-lactamase Assay, Phase 4 (AID 2283597).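 Also: hits lower the luminescence signal meaning cytotoxicity.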 The method, boiled down: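 HCT-116 p53-bla cells, 4000/well, dosed after 5 h attachment and incubated 16 h at 37 °C, 5% CO2. Viability from CellTiter-Glo ATP luminescence after 30 min at room temperature, taken after the beta-lactamase read; loss of signal indicates cytotoxicity.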

The target in assay [3] is Cellular tumor antigen p53 (Homo sapiens) (UniProt P04637). Nature of the assay: TOX21_p53_BLA_p5_ratio: Tox21 HCT-116 p53 Agonism Beta-lactamase Assay, Ratio, Phase 5 (AID 2283599). The method, boiled down: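 HCT-116 cells carrying a p53-inducible beta-lactamase reporter were seeded at 4000 cells/well and dosed after 5 h with compound in DMSO (217-fold dilution). After 16 h at 37C, CCF4-AM substrate was added for 2 h, and the 460/530 nm emission ratio was scored as gain-of-signal versus DMSO.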
Chain of Cellular tumor antigen p53 (Homo sapiens) (P04637 whole entry, looked up): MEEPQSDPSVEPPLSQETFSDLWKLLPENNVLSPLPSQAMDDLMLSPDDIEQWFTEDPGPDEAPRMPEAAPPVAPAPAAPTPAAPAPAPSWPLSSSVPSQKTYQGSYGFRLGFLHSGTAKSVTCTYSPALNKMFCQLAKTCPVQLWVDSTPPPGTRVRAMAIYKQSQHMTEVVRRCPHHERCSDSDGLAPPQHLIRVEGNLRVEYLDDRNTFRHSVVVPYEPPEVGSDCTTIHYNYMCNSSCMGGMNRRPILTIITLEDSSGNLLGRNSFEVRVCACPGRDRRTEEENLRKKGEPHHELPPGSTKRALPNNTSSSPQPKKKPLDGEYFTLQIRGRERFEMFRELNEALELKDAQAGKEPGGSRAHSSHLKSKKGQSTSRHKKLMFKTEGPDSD

A short description of assay [4]: TOX21_p53_BLA_p5_viability: Viability Assessment in the Tox21 HCT-116 p53 Agonism Beta-lactamase Assay, Phase 5 (AID 2283600). The method, boiled down: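 HCT-116 p53 beta-lactamase reporter cells, 4000/well, were exposed to compound (pin transfer, 217-fold dilution) for 16 hours at 37C. Cellular ATP was read by CellTiter-Glo luminescence after 30 min at room temperature.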

Assay [5] concerns the target Cellular tumor antigen p53 (Homo sapiens) (UniProt P04637). Nature of the assay: TOX21_p53_BLA_p4_ratio: Tox21 HCT-116 p53 Agonism Beta-lactamase Assay, Ratio, Phase 4 (AID 2283601). The method, boiled down:
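HCT116 cells carrying an inducible beta-lactamase reporter were plated at 4000 cells/well, rested 5 h, then exposed to compounds in DMSO (217-fold dilution) for 16 h at 37C. CCF4-AM substrate was loaded 2 h at room temperature; 460/530 nm emission ratio scored gain-of-signal versus DMSO.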

Assay [6] in a line: Tanguay_ZF_120hpf_MORT_legacy: (Legacy) Oregon State University Tanguay Lab 120 Hour Post-fertilization zebrafish Assay for Mortality (AID 2283633).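 As to AC50: fitted as increase in binary mortality versus DMSO negative control.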 In a few lines: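 Dechorionated Tropical 5D wild-type zebrafish embryos, one per well from 6 hpf, static exposure in 0.64% DMSO at 28C until 120 hpf. Mortality scored as binary by brightfield microscopy at 24 and 120 hpf.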
The nature of assay [7]: Tanguay_ZF_120hpf_YSE_legacy: (Legacy) Oregon State University Tanguay Lab 120 Hour Post-fertilization zebrafish Assay for Yolk Sac Edema (AID 2283634).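 As to AC50: actives raise the incidence of yolk sac edema above the DMSO baseline.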 In a few lines:
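Dechorionated Tropical 5D wild-type zebrafish embryos were exposed statically, one per well, from 6 to 120 hpf at 28C in 0.64% DMSO. Yolk sac edema was scored present/absent by brightfield at 120 hpf, and dead embryos were excluded.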

Assay [8] is described as follows: Tanguay_ZF_120hpf_AXIS_legacy: (Legacy) Oregon State University Tanguay Lab 120 Hour Post-fertilization zebrafish Assay for Body Axis Malformation (AID 2283635).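 As to AC50: potency for an increased fraction of larvae scored with body axis malformation.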 In a few lines: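 Dechorionated wild-type Tropical 5D zebrafish embryos, one per well, statically exposed from 6 hpf to 120 hpf at 28C in 0.64% DMSO final. Body axis malformation scored present/absent by brightfield microscopy at 120 hpf; dead embryos excluded.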

A short description of assay [9]: Tanguay_ZF_120hpf_EYE_legacy: (Legacy) Oregon State University Tanguay Lab 120 Hour Post-fertilization zebrafish Assay for Eye Malformation (AID 2283636).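 Also: binary presence or absence of eye malformation scored by brightfield in 120 hpf larvae.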 The method, boiled down: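 Dechorionated wild-type Tropical 5D zebrafish embryos were exposed statically from 6 hpf, one per well, to 120 hpf at 28C in sealed, foil-covered plates with 0.64% DMSO. Eye malformation was scored present/absent by brightfield microscopy against DMSO controls.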

Assay [10] is described as follows: Tanguay_ZF_120hpf_SNOU_legacy: (Legacy) Oregon State University Tanguay Lab 120 Hour Post-fertilization zebrafish Assay for Snout Malformation (AID 2283637). The method, boiled down:
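Tropical 5D wild-type zebrafish embryos, dechorionated with pronase at 4 hpf, were exposed singly from 6 hpf to 120 hpf statically at 28C in 0.64% DMSO. Snout malformation was scored present/absent by brightfield microscopy, fitted against DMSO.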

Values joined by “and” are separate entries in the source; they are usually repeats but may differ in a detail not shown here. Equal values may be shown once. Inconclusive results are not listed. The source holds several records for some structures; these can differ, active in one and inactive in another. Active and inactive are the calls of the source. The calls were made as follows: active = hit-call score of the fitted dose curve at least 0.9, where 1 is the maximum; inconclusive = response in the unintended direction; inactive = score below 0.9.

What is called AC50 is the midpoint of the concentration-response curve, whichever way the signal moves. In the case of `CCC(C)(c1ccc(O)cc1)c1ccc(O)cc1`, the AC50 in [1] was 86.3 µM (active) and 76.2 µM (active); in assay [2], 77.1 µM (active); in assay [3] it was 75.7 µM (active); in [5], 84.6 µM (active) and 82.3 µM (active); in assay [6] it was 36.9 µM (active); in assay [7], 41 µM (active). In addition, the figures for the AC50 in [8], in [9] and in assay [10] were 46.9 µM (active), 46.2 µM (active) and 46.2 µM (active), respectively. For the same compound, the outcome in [2], in assay [3] and in assay [4] was inactive.
With `Clc1ccc(C(c2ccccc2Cl)C(Cl)(Cl)Cl)cc1` (centres undefined), the AC50 in assay [1] is 46.3 µM (active); in [2], 30.2 µM (active) and 62.2 µM (active); in assay [3], 72.8 µM (active); in assay [4], 72.2 µM (active); in assay [5] it was 48.7 µM (active) and 76.4 µM (active). Besides, the outcome in [1], in assay [3], in assay [4], in assay [6], in assay [7] and in assay [8] was inactive. For the same compound, the outcome in assay [10] was inactive.
On to `CN(C)CCO`, for which the outcome in assay [1], in assay [2], in [3], in assay [4], in assay [5] and in assay [6] was inactive. Moreover, the call in [7], in assay [8], in [9] and in assay [10] was inactive.
Consider `Cc1cc(-c2ccc(N)c(C)c2)ccc1N`, for which the result in assay [1], in [2], in assay [3], in assay [4], in [5] and in [6] was inactive. Further, the result in [7], in assay [8], in [9] and in assay [10] was inactive. The AC50 in assay [5] was 70.7 µM (active).
For `CO/C=C(/C(=O)OC)c1ccccc1COc1cccc(C(F)(F)F)n1`, the AC50 was 6.17 µM (active) in assay [1]; 4.18 µM (active) in assay [3]; 5.53 µM (active) in assay [5]; 4.88 µM (active) in assay [7]; 6.06 µM (active) in assay [8]; 3.83 µM (active) in assay [9]. The half-maximal activity concentration (AC50) in assay [10] was 2.99 µM (active). In addition, the call in assay [2], in [4] and in assay [6] was inactive.
Take `O=C(N[C@H]1CN2CCC1CC2)c1cc2ccoc2cn1`: the result in assay [1], in assay [2], in assay [3], in assay [4], in [5] and in assay [6] was inactive. Moreover, the result in assay [7], in [8], in [9] and in assay [10] was inactive.
For the compound `CC(c1ccc(O)cc1)(c1ccc(O)cc1)c1ccc(O)cc1`, the concentration at half-maximal activity (AC50) in assay [1] is 78.9 µM (active); in assay [5], 80.8 µM (active). In addition, the call in assay [2], in assay [3], in assay [4], in [6], in assay [7] and in [8] was inactive. Also, the compound was classed as inactive in [9] and in [10].
For `Cc1cccc([N+](=O)[O-])c1`, the outcome in assay [1], in assay [2], in assay [3], in [4], in assay [5] and in assay [6] was inactive. Moreover, the call in assay [7], in assay [8], in assay [9] and in assay [10] was inactive.
On to `Clc1ccc(Cl)cc1`, for which the outcome in assay [1], in assay [2], in assay [3], in [4], in assay [5] and in [6] was inactive. Moreover, the outcome in [7], in [8], in assay [9] and in [10] was inactive.
In the case of `COS(=O)(=O)OC`, the outcome in [1], in assay [2], in assay [3], in [4], in [5] and in assay [6] was inactive. The call in assay [7], in [8], in assay [9] and in assay [10] was inactive.
For the compound `c1cc2ccc3cccc4ccc(c1)c2c34`, the result in assay [1], in assay [2], in [3], in [4], in [5] and in [6] was inactive. The compound was classed as inactive in assay [7], in assay [8], in assay [9] and in assay [10].
With `NS(=O)(=O)C(F)(F)C(F)(F)C(F)(F)C(F)(F)C(F)(F)C(F)(F)C(F)(F)C(F)(F)F`, the AC50 in assay [1] is 47 µM (active); in [3], 82.3 µM (active); in assay [4], 46.1 µM (active); in assay [6], 24.9 µM (active). The compound was classed as inactive in assay [2], in assay [5], in [7], in assay [8], in assay [9] and in assay [10].
As to `C[C@]12CCC(=O)C=C1CC[C@@H]1[C@@H]2CC[C@@]2(C)[C@H]1CC[C@]2(C)O`, the result in assay [1], in assay [2], in [3], in assay [4], in assay [5] and in assay [6] was inactive. In addition, in [7], the outcome was inactive. The half-maximal activity concentration (AC50) is 47.1 µM (active) in [3] and 48.6 µM (active) in [5].
As to `O=C(O)C(F)(F)C(F)(F)C(F)(F)C(F)(F)C(F)(F)C(F)(F)C(F)(F)C(F)(F)F`, the outcome in [1], in assay [4], in [5], in [6], in assay [7] and in assay [8] was inactive. The compound was called inactive in assay [9] and in assay [10]. The figures for the half-maximal activity concentration (AC50) in assay [2] and in assay [3] were 46.1 µM (active) and 82.9 µM (active), respectively.

The values above are taken from PubChem BioAssay (EPA / NIEHS).
